{"source": "the OligoGym collection", "data": [{"target": "MIER1", "assay": "pooled miR-30 sensor sort-seq; sequence = guide strand", "settings": "shRNA", "values": [{"sequence": "TTCTTCTTTCCAAATCGTGTTT", "sensor-assay potency score (higher = more potent)": -0.957}, {"sequence": "TTCGTCTAGAAGACGATCCATG", "sensor-assay potency score (higher = more potent)": -1.5}, {"sequence": "TATAATCTTCATCTTCTTCAGA", "sensor-assay potency score (higher = more potent)": -0.137}, {"sequence": "TAGTCGAACAGTACTACCATAA", "sensor-assay potency score (higher = more potent)": -1.32}, {"sequence": "TTATCTTCTGGTAAGTACTCAG", "sensor-assay potency score (higher = more potent)": -0.171}, {"sequence": "TTGTGATGGATCATCATTGGAA", "sensor-assay potency score (higher = more potent)": -0.466}, {"sequence": "TATAATCACTTTATCTTCTGGT", "sensor-assay potency score (higher = more potent)": 0.758}, {"sequence": "TTAATCTTCTCAATGCTTCTTC", "sensor-assay potency score (higher = more potent)": 0.934}, {"sequence": "ATCATCAAAATCATGAACCAGC", "sensor-assay potency score (higher = more potent)": -0.377}, {"sequence": "TACTGTTTGATGCAGTTGGGGG", "sensor-assay potency score (higher = more potent)": -0.856}, {"sequence": "TTAATATTTCACCTGGTCCATT", "sensor-assay potency score (higher = more potent)": -1.02}, {"sequence": "AATTTCTACACTCTTCCTCTGT", "sensor-assay potency score (higher = more potent)": 0.0886}]}, {"target": "MIOX", "assay": "pooled miR-30 sensor sort-seq; sequence = guide strand", "settings": "shRNA", "values": [{"sequence": "TTGTTAAACTTCATCACCTGGT", "sensor-assay potency score (higher = more potent)": -0.0605}, {"sequence": "TCGAACTTGTTGAACTCCCGCA", "sensor-assay potency score (higher = more potent)": -0.101}, {"sequence": "TCTGGGTCCACATCAGGTCGGT", "sensor-assay potency score (higher = more potent)": -0.363}, {"sequence": "TTGGTGTAGAGGTCGAACTTGT", "sensor-assay potency score (higher = more potent)": -0.568}, {"sequence": "TACATCCCGAGCTCTGTGCTGT", "sensor-assay potency score (higher = more potent)": -0.811}, {"sequence": "TGCATGAGCTTGTAGGTGGTGA", "sensor-assay potency score (higher = more potent)": -0.613}, {"sequence": "TTCTTGTAGGAGAAGCCCCCAA", "sensor-assay potency score (higher = more potent)": -0.777}, {"sequence": "TGTGCTGTATCGAGGATCCTGG", "sensor-assay potency score (higher = more potent)": -0.757}, {"sequence": "TTGTAGGTGGTGAAGACACGGT", "sensor-assay potency score (higher = more potent)": -0.626}, {"sequence": "TTTTCTTGTAGGAGAAGCCCCC", "sensor-assay potency score (higher = more potent)": -0.0971}, {"sequence": "TCCATGACTGTCATTTTCTTGT", "sensor-assay potency score (higher = more potent)": -1.1}, {"sequence": "TTGGGGAAATCTACGTCCGGGT", "sensor-assay potency score (higher = more potent)": -0.845}]}, {"target": "MIP", "assay": "pooled miR-30 sensor sort-seq; sequence = guide strand", "settings": "shRNA", "values": [{"sequence": "TGAGGACAGACAGTCTCTCAGA", "sensor-assay potency score (higher = more potent)": -1.25}, {"sequence": "TAGGTTTCCTCGGACAGCAGGT", "sensor-assay potency score (higher = more potent)": -0.243}, {"sequence": "TGTCCATTGGAGACATCGGGTT", "sensor-assay potency score (higher = more potent)": -1.24}, {"sequence": "TTGAGTGCTAGGTTTCCTCGGA", "sensor-assay potency score (higher = more potent)": -0.0163}, {"sequence": "TTCCTCGGACAGCAGGTGGGGT", "sensor-assay potency score (higher = more potent)": -1.18}, {"sequence": "TTCAGTTCAACAGGTTCCCCTG", "sensor-assay potency score (higher = more potent)": -0.987}, {"sequence": "TAACGCTATACAGCACAGCGGC", "sensor-assay potency score (higher = more potent)": -1.18}, {"sequence": "TCGTATGTGGCAAAGATGCAGA", "sensor-assay potency score (higher = more potent)": -0.993}, {"sequence": "TCTCTCAGAAATACTCTTGAGC", "sensor-assay potency score (higher = more potent)": -0.614}, {"sequence": "TGAGTGCTAGGTTTCCTCGGAC", "sensor-assay potency score (higher = more potent)": -0.712}, {"sequence": "TTGTCCATTGGAGACATCGGGT", "sensor-assay potency score (higher = more potent)": -0.903}, {"sequence": "TCAGAAATACTCTTGAGCCGGG", "sensor-assay potency score (higher = more potent)": 0.442}]}, {"target": "MIS12", "assay": "pooled miR-30 sensor sort-seq; sequence = guide strand", "settings": "shRNA", "values": [{"sequence": "TATGATTCTACTTTTTGACAGG", "sensor-assay potency score (higher = more potent)": -0.668}, {"sequence": "TAATTCTGCAAGAAGGGCCTGC", "sensor-assay potency score (higher = more potent)": 0.0971}, {"sequence": "TTAGTACATAATTCAGTCTTGT", "sensor-assay potency score (higher = more potent)": -0.329}, {"sequence": "TGAAATGCAATGTAGATCCGAA", "sensor-assay potency score (higher = more potent)": 0.0164}]}]}
